# Measurements published in PubChem BioAssay (NCATS).
# Inconclusive results are not listed. Entries that show only a call come without a potency. The source made the active and inactive calls. Calls come from the whole dose curve; as a rule, active = well fitted curve in the direction sought with a large enough effect; inconclusive = small, poorly fitted or top-dose-only effect, or another doubt; inactive = no such curve, though single readings can be large; an effect the other way counts as inactive or inconclusive.
# How the values were obtained:
# [1] = molecular target: Glutathione peroxidase 1 (Homo sapiens) (UniProt P07203); experiment: Primary qHTS Assay for Inhibitors of Recombinant Selenoprotein Glutathione Peroxidase 1 (GPX1) (AID 1845191); conditions: outcome: dose series up to 48.8 µM; note: nearly all actives have a fitted effect of over 65% in size
# In short: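 GR-coupled readout: NADPH consumption tracked by fluorescence, ex 340/em 450 nm, at t=0 and after 15 min at RT. Final mix 10 nM GPX1, 1 mM GSH, 0.5 mM CHP, 0.5 mM NADPH, 100 nM GR, 0.01% BSA, following 30 min enzyme–compound preincubation.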
# [2] = molecular target: Phospholipid hydroperoxide glutathione peroxidase GPX4 (Homo sapiens) (UniProt P36969); experiment: Primary qHTS Assay for Inhibitors of Recombinant Selenoprotein Glutathione Peroxidase 4 (GPX4) (AID 1845192); note: nearly all actives have a fitted effect of over 65% in size
# In short: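 Steps: GPX4 plus compound, 30 min RT; add GR/GSH/NADPH master mix; start with cumene hydroperoxide; read 340/450 nm fluorescence at 0 and 15 min. Finals were 200 nM GPX4, 1 mM GSH, 0.5 mM CHP, 0.5 mM NADPH, 100 nM GR.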
# [3] = molecular target: Luciferin 4-monooxygenase (Photinus pyralis) (UniProt P08659); experiment: Primary firefly luciferase (FLuc) qHTS assay for identification of artifact compounds. (AID 1845220); conditions: outcome: dose series up to 54.1 µM; note: nearly all actives have a fitted effect of over 60% in size
# In short: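 Titrated compounds were incubated 15 min at RT, protected from light, with luciferin and ATP at 10 uM; reaction started with 10 nM FLuc, luminescence imaged at 5 min, and concentration-response fitted by Hill equation.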
# [4] = tested on: Nanoluciferase (engineered Oplophorus gracilirostris luciferase); experiment: Primary Nanoluciferase (NLuc) qHTS assay for identification of artifact compounds. (AID 1845222);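 note: NLuc secreted into diluted conditioned medium of S16 cells; series mostly up to about 54 µM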
# In short: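 qHTS format, against NLuc in S16 cell-conditioned medium. Nano-Glo substrate 1:100 was added after 15 min at room temperature. Luminescence was taken after a further 5 min.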
# [5] = Primary redox qHTS assay for identification of artifact compounds. (AID 1845223)
# In short: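 Redox-cycling detection via DTT (250 uM final) oxidation coupled to Amplex Red (25 uM)/HRP (250 mU/mL) in HBSS. 15 min preincubation plus 30 min after DTT, room temperature. Ex/Em 525/598 nm; 4-parameter Hill fit against DMSO and 10 uM DA3003.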
# Phospholipid hydroperoxide glutathione peroxidase GPX4 (Homo sapiens), sequence (P36969 whole entry, looked up): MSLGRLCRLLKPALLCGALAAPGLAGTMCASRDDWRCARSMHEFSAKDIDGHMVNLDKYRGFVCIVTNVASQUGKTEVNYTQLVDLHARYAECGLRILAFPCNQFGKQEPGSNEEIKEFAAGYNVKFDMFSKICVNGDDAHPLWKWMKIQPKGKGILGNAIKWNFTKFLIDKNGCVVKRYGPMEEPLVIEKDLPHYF
# Glutathione peroxidase 1 (Homo sapiens), sequence (P07203 whole entry, looked up): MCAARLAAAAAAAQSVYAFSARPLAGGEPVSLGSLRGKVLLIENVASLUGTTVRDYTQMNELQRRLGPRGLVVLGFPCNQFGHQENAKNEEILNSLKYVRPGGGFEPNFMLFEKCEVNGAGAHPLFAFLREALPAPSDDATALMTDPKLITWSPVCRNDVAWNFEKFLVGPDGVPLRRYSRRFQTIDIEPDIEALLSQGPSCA
smiles,measurement,setting,value
C#C[C@]1(O)C=C[C@H]2[C@@H]3CCC4=CC(=O)CC[C@@H]4[C@H]3CC[C@@]21CC,outcome,[1],inactive
COc1ccc2c(C(=O)c3ccc(Cl)cc3)c(C)n(CC(=O)O)c2c1,outcome,[1],inactive
same,Potency,[2],inactive
same,outcome,[3],inactive
same,outcome,[4],inactive
CC(C)[N+](C)(CCC(C(N)=O)(c1ccccc1)c1ccccc1)C(C)C,outcome,[1],inactive
same,Potency,[2],inactive
CN1C2CCC(C)(C)C1CC(OC(=O)C(O)(c1cccs1)c1cccs1)C2 (centres undefined),outcome,[1],inactive
O=C(N[C@H]1N=C(c2ccccc2F)c2cccc3c2N(CC3)C1=O)c1cc2ccccc2[nH]1,outcome,[1],inactive
same,outcome,[3],inactive
same,outcome,[4],inactive
same,outcome,[5],inactive
C[C@@H]1CN(C2CCC(C#N)(c3ccc(F)cc3)CC2)CC[C@]1(C(=O)O)c1ccccc1 (some centres undefined),outcome,[1],inactive
same,Potency,[2],inactive
C[C@]12Cc3nonc3C[C@@H]1CC[C@@H]1[C@@H]2CC[C@@]2(C)[C@H]1CC[C@]2(C)O,outcome,[1],inactive
same,Potency,[2],inactive
COP(=S)(OC)Oc1ccc(S(N)(=O)=O)cc1,outcome,[1],inactive
CCOC(=O)c1cncn1C(C)c1ccccc1 (centres undefined),outcome,[1],inactive
same,outcome,[3],inactive
same,outcome,[4],inactive
same,outcome,[5],inactive
CC(Cc1ccccc1)NCc1ccccc1Cl (centres undefined),outcome,[1],inactive
CCCOC(=O)Cc1ccc(OCC(=O)N(CC)CC)c(OC)c1,outcome,[1],inactive
same,outcome,[3],inactive
same,outcome,[4],inactive
same,outcome,[5],inactive
O=C(NC(=O)c1c(F)cccc1F)Nc1cc(Cl)c(OC(F)(F)C(F)C(F)(F)F)cc1Cl (centres undefined),outcome,[1],inactive
O=C1CN2CCOC2(c2ccccc2Cl)c2cc(Cl)ccc2N1 (centres undefined),outcome,[1],inactive
same,Potency,[2],inactive
O=C(N[C@@H]1N=C(c2ccccc2F)c2cccc3c2N(CC3)C1=O)c1cc2ccccc2[nH]1,outcome,[4],inactive
same,outcome,[5],inactive
c1ccc2c(c1)Sc1ccccc1N2CC1CN2CCC1CC2 (centres undefined),outcome,[1],inactive
same,Potency,[2],inactive
C[C@@H]1C[C@@H]([C@H](O)CC2CC(=O)NC(=O)C2)C(=O)[C@@H](C)C1,outcome,[1],inactive
same,Potency,[2],inactive
COc1ccc(CN2CCNCC2)c(OC)c1OC,outcome,[1],inactive
CCC(=O)C(CCN(C)C)(c1ccccc1)c1ccccc1,outcome,[1],inactive
same,Potency,[2],inactive
Nc1ccccc1C(=O)OCC(O)CO (centres undefined),outcome,[1],inactive
same,Potency,[2],inactive
CCN(CC)Cc1nccn1-c1ccc([N+](=O)[O-])cc1C(=O)c1ccccc1Cl,outcome,[1],inactive
same,Potency,[2],inactive
CCOC(=O)c1ncn2c1CN(C)C(=O)c1c(I)cccc1-2,outcome,[1],inactive
same,Potency,[2],inactive
same,outcome,[3],inactive
same,outcome,[4],inactive
same,outcome,[5],inactive
CCC(=O)O[C@H]1CC[C@H]2[C@@H]3CCC4=CC(=O)CC[C@]4(C)[C@H]3CC[C@]12C,outcome,[1],inactive
same,Potency,[2],inactive
COP(=O)(OC)C(O)C(Cl)(Cl)Cl (centres undefined),outcome,[1],inactive
same,Potency,[2],inactive
CC[C@H]1C[C@H]2[C@@H]3CCC4=CC(=O)CC[C@@H]4[C@H]3CC[C@]2(C)[C@H]1O,outcome,[1],inactive
same,outcome,[3],inactive
same,outcome,[4],inactive
same,outcome,[5],inactive
O=C(O)CCCCCCNC1c2ccccc2CCc2ccccc21,outcome,[1],inactive
same,Potency,[2],inactive
same,outcome,[3],inactive
same,outcome,[4],inactive
same,outcome,[5],inactive
Cc1c(Cl)c(=O)oc2cc(OP(=O)(OCCCl)OCCCl)ccc12,Potency,[2],inactive
CCCC[N+]1(C)[C@@H]2CC(OC(=O)[C@H](CO)c3ccccc3)C[C@H]1[C@@H]1O[C@@H]12 (some centres undefined),outcome,[1],inactive
same,Potency,[2],inactive
same,outcome,[3],inactive
same,outcome,[4],inactive
same,outcome,[5],inactive
O=c1n(Cl)c(=O)n(Cl)c(=O)n1Cl,Potency,[2],inactive
CC(Cc1ccccc1)NCCCCl (centres undefined),outcome,[1],inactive
same,Potency,[2],inactive
CCCCCCCCC(=O)NCc1ccc(O)c(OC)c1,outcome,[1],inactive
same,Potency,[2],inactive
CNC(=O)Oc1cccc2ccccc12,outcome,[1],inactive
same,Potency,[2],inactive
CCOC(=O)NC(C)(C)Cc1ccc(Cl)cc1,outcome,[1],inactive
same,outcome,[3],inactive
same,outcome,[4],inactive
same,outcome,[5],inactive
CC(C(O)c1ccccc1)N(C)C/C=C/c1ccccc1 (centres undefined),outcome,[1],inactive
same,Potency,[2],inactive
